Here are results for 5 molecules from PubChem BioAssay.

Calls of active or inactive are those of the source.

A short description of experiment [1]: small molecules captured by biotinylated probe aFSTL3 – biochemical, small-molecule microarray, fluorescence 635/667, stem cell growth factor project, primary screen (AID 1064).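 Note: measures binding of the biotinylated anti-FSTL3 antibody to printed compounds.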 The conditions noted are these: higher = more signal.
The nature of experiment [2]: binders from COS7 lysate, DM2A8 probe, primary screen, torsin A project, cell lysate, small-molecule microarray, fluorescence 635/667 (AID 1065). The conditions noted are these: higher = more signal, COS7 lysate expressing mutant human TOR1A.
The nature of experiment [3]: small molecules captured by biotinylated probe aFGF2 – biochemical, small-molecule microarray, fluorescence 635/667, stem cell growth factor project, primary screen (AID 1067).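 Note: measures binding of biotinylated aFGF2 protein to printed compounds on slides; z-score merges feature fluorescence and signal-to-noise across triplicate slides.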 The following applies: higher = more signal.
Experiment [4] in a line: small molecules captured by biotinylated probe aFGF10 – biochemical, small-molecule microarray, fluorescence 635/667, stem cell growth factor project, primary screen (AID 1071).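 Note: score merges 667 nm spot intensity and signal to noise from triplicate slides.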 The following applies: higher = more signal.
The target in experiment [5] is Neurogenic locus notch homolog protein 2 (Homo sapiens) (UniProt Q04721). As to the kind of experiment: small molecules binding Notch2 protein – biochemical, small-molecule microarray, 635 nm fluorescence, stem cell growth factors, primary screen (AID 1073). The following applies: higher = more signal.
In experiment [6] the target is Pro-neuregulin-1, membrane-bound isoform (Homo sapiens) (UniProt Q02297). As to the kind of experiment: small molecules binding neuregulin-1 protein – biochemical, small-molecule microarray, fluorescence 635/667, psychiatric disease protein project, primary screen (AID 1075).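 Note: score combines 667 nm spot fluorescence with signal to noise.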 The following applies: NRG1 binding, 635 nm fluorescence, higher = more signal.
Experiment [7] relates to Neuregulin-1 EGF-like domain. As to the kind of experiment: small molecules binding NRG1 EGF domain – biochemical, small-molecule microarray, 635 nm fluorescence, primary screen (AID 1081).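 Note: binding of the protein to compounds printed on small-molecule microarray slides.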 The following applies: higher = more signal.
Experiment [8] is described as follows: FRG1 expression reporter modulators in myotubes – cell-based, C2C12 myotubes, firefly/Renilla luciferase, luminescence, FRG1 inhibition for FSHD, primary screen (AID 1084). The conditions noted are these: FRG1 promoter luciferase, higher = more signal, called active from +8 up or from −8 down.
Experiment [9] can be described thus: small molecules captured by biotinylated probe aFST – biochemical, small-molecule microarray, fluorescence 635/667, stem cell growth factor project, primary screen (AID 1086).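 Note: score merges 667 nm fluorescence with signal-to-noise of each printed compound spot.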 The following applies: higher = more signal.
A short description of experiment [10]: binders of probe aHhip on microarray, primary screen, stem cell growth factor project, biochemical, small-molecule microarray, fluorescence 635/667 (AID 1087).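 Note: score merges spot fluorescence at 667nm with spot signal to noise ratio.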 The following applies: higher = more signal.
The test system of experiment [11] is PRMT1 (protein arginine N-methyltransferase 1). As to the kind of experiment: small molecules binding arginine methyltransferase PRMT1 – biochemical, small-molecule microarray, 635 nm fluorescence, primary screen (AID 1088).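 Note: binding of Prmt1 protein to compounds spotted on small-molecule microarray slides.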 The following applies: higher = more signal.
Experiment [12] can be described thus: growth effects on S. cerevisiae YJM789 – YJM789 clinical isolate, OD600, 24 h, basal, primary screen (AID 1089).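 Note: growth of clinical yeast isolate S. cerevisiae YJM 789 seeded 1000 cells per well; test concentration not given here.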 The following applies: higher = more signal, called active from +8 up or from −8 down.
A short description of experiment [13]: S. pombe growth modifiers, basal conditions – strain 972, OD600, 24 h, no modulator, primary screen (AID 1090).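 Note: basal condition with compound alone and no growth modifier present; test concentration not given here.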 The conditions noted are these: S. pombe 972 growth, higher = more signal, called active from +8 up or from −8 down.
The nature of experiment [14]: budding yeast growth modifiers under rapamycin – strain BY4716, OD600, 96 h, primary screen (AID 1091). Note: test concentration not given here. The following applies: S. cerevisiae BY4716 + rapamycin, higher = more signal, called active from +8 up or from −8 down.
Experiment [15] deals with Torsin-1A-interacting protein 2 (Homo sapiens) (UniProt Q8NFQ8). As to the kind of experiment: small molecules binding lysate-expressed LULL1 – cell lysate, human LULL1 lysate, 635/667 nm fluorescence, primary screen (AID 1092).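 Note: probe is lysate of COS7 cells overexpressing human LULL1; score merges per-feature 667 nm fluorescence with signal-to-noise.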 The following applies: small-molecule microarray, hLULL1 lysate binding, 635 nm fluorescence; higher = more signal.
Experiment [16] in a line: optical density change of DRC41 E. coli – strain DRC41, OD650, 24 h, E. coli filamentation project, primary screen (AID 1093).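 Note: MC1000 strain lacking acrAB efflux and sulA so SOS filamentation is blocked; test concentration not given here.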 The following applies: E. coli DRC41 growth, higher = more signal, called active from +8 up or from −8 down.
Experiment [17] can be described thus: probe aLefty2 binding to arrayed compounds – biochemical, biotinylated probe, 635/667 nm fluorescence, primary screen (AID 1094).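 Note: score merges spot fluorescence near 667 nm with spot signal-to-noise ratio.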 The conditions noted are these: small-molecule microarray, higher = more signal.
Experiment [18] relates to Noggin (protein binding on small-molecule microarray). In words: small molecules binding Noggin protein – biochemical, 635/667 nm fluorescence, primary screen (AID 1095).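 Note: score merges 667 nm feature fluorescence with signal to noise over triplicate slides.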 The conditions noted are these: 635 nm fluorescence, higher = more signal.
Experiment [19] deals with Neurogenic locus notch homolog protein 3 (Homo sapiens) (UniProt Q9UM47). In words: small molecules binding NOTCH3 protein – biochemical, 635/667 nm fluorescence, primary screen (AID 1096). The conditions noted are these: small-molecule microarray, 635 nm fluorescence, higher = more signal.
A short description of experiment [20]: probe aEGFR binding to arrayed compounds – biochemical, biotinylated probe, 635/667 nm fluorescence, primary screen (AID 1097).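 Note: probe is a biotinylated anti-EGFR antibody binding compounds printed on slides; score combines fluorescence near 667 nm and signal to noise of each spot.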 The following applies: small-molecule microarray, higher = more signal.

Neurogenic locus notch homolog protein 3 (Homo sapiens), sequence (Q9UM47 whole entry, looked up): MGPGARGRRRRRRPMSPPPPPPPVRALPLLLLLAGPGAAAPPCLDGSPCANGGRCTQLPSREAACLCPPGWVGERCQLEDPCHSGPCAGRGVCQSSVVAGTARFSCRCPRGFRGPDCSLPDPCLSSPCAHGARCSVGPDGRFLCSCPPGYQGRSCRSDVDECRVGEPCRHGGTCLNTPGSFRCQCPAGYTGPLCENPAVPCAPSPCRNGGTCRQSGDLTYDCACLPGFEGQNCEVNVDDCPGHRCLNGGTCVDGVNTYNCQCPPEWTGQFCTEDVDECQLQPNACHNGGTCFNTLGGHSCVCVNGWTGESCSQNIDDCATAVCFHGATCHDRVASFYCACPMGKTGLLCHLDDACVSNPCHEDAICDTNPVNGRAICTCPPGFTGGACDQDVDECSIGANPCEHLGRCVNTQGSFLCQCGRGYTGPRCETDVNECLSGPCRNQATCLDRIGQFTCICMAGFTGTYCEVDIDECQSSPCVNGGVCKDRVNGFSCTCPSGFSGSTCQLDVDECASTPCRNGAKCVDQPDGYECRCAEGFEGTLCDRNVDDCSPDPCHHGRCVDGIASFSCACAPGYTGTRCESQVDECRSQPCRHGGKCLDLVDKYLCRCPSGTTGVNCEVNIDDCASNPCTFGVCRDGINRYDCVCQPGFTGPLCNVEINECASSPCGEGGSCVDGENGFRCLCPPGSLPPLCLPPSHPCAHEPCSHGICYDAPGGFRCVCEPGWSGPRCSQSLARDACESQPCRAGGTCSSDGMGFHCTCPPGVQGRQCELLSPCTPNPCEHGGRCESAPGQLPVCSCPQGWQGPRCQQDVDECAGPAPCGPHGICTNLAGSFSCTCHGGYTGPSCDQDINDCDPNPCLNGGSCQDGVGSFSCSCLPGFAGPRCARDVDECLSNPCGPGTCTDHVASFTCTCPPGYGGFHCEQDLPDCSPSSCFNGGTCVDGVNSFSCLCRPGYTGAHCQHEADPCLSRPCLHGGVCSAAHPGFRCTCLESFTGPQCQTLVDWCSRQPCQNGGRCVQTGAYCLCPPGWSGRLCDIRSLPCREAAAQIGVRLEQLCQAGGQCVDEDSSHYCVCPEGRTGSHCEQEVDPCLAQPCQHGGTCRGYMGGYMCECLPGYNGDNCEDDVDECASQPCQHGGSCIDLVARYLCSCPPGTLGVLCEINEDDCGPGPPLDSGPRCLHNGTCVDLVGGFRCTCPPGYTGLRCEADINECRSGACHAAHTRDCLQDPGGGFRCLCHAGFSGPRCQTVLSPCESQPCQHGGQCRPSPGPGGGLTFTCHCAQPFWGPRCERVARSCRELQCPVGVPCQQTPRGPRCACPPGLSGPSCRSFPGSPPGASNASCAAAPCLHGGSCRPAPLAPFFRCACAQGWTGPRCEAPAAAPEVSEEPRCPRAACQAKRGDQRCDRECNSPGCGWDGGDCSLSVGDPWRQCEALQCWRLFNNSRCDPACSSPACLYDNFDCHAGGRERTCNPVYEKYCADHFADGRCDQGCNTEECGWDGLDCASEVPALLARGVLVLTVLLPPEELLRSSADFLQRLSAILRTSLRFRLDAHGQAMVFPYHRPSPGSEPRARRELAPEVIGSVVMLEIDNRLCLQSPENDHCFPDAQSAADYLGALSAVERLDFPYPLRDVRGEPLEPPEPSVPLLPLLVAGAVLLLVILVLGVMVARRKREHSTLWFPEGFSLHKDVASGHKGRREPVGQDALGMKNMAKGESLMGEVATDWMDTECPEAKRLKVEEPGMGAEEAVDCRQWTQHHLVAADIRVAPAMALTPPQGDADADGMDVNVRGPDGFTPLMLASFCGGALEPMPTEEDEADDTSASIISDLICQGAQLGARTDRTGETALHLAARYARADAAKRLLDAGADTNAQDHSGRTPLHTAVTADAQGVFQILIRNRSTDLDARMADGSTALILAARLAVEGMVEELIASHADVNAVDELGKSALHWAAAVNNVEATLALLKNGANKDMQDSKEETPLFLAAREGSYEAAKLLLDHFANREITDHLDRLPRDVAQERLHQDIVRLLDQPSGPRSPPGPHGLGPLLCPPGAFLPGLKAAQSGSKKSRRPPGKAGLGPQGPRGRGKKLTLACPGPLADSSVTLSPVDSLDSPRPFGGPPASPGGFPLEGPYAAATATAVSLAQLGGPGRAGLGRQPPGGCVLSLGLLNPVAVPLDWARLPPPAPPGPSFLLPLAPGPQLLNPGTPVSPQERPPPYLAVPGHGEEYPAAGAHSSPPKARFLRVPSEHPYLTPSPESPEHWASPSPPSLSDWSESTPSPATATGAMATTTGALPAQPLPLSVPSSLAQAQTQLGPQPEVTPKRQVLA
Pro-neuregulin-1, membrane-bound isoform (Homo sapiens), sequence (Q02297 whole entry, looked up, the tested form may be a part, canonical isoform): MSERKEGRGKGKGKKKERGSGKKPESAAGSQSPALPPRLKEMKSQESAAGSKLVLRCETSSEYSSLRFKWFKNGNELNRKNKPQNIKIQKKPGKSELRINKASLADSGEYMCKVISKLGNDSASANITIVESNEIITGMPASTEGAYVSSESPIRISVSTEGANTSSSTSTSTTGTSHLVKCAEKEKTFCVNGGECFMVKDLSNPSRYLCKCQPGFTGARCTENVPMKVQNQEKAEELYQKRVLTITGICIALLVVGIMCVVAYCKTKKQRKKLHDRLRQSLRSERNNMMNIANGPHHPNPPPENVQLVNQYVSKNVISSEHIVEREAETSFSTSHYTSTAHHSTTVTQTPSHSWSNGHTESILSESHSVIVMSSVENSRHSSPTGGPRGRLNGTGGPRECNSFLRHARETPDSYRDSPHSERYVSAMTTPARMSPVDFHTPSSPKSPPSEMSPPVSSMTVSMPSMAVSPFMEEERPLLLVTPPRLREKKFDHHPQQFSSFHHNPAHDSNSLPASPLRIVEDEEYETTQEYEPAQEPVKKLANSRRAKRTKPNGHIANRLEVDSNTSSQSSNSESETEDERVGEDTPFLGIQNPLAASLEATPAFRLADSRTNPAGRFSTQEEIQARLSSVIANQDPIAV
Torsin-1A-interacting protein 2 (Homo sapiens), sequence (Q8NFQ8 whole entry, looked up): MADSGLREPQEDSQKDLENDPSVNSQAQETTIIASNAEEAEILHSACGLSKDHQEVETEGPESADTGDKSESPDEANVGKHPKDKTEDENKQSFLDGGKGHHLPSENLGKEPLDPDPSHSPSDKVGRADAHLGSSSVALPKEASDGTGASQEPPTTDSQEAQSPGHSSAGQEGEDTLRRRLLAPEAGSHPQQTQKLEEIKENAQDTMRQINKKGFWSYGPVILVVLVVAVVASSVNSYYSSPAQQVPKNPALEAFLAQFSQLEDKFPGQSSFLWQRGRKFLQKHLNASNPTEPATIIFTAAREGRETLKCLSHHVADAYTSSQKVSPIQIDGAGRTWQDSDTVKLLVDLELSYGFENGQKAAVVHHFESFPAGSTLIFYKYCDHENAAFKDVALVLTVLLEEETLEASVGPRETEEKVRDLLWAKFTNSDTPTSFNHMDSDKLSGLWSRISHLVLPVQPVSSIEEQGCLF

For `C#CCN(C(/C=C/c1ccccc1)CO)C(C(=O)O)c1ccccc1` (stereo not given), the composite z-score is -0.27 in [1]; -0.769 in [2]; -0.159 in experiment [3]; 0.263 in [4]; 0.0504 in [5]; -0.165 in experiment [6]. The composite z-score is -0.435 in [7]; -0.652 in experiment [9]; -0.284 in experiment [10]; -1.05 in experiment [11]; -0.595 in experiment [15]; -0.0849 in experiment [17]. Moreover, the composite z-score was 0.274 in [18], -0.715 in experiment [19] and -0.101 in [20]. Besides, the z-score in [8] was 1.2 (inactive); in experiment [12] it was 0.339 (inactive); in [13], -1.13 (inactive); in experiment [14], 0.148 (inactive); in experiment [16], 2.19 (inactive).
Take `C[C@]1(C(=O)NCc2ccccc2)c2ccccc2C(=O)N(Cc2ccc(OC(F)(F)F)cc2)[C@H]1c1ccc(CO)cc1`: the composite z-score in [1] was 0.161; in experiment [2], 1.14; in experiment [3], -0.0507; in [4] it was -0.0562; in experiment [5], -0.323; in experiment [6], 0.349. The composite z-score is 0.711 in experiment [7]; -0.409 in experiment [9]; -0.431 in [10]; -0.0073 in experiment [11]; 2.06 in experiment [15]; -0.0719 in [17]. Further, the composite z-score in experiment [18] is 0.0824; in experiment [19] it was -0.184; in [20], -0.0689. Also, the z-score was -4.27 (inactive) in [8]; -0.913 (inactive) in experiment [12]; -0.935 (inactive) in experiment [13]; -0.67 (inactive) in experiment [14]; 1.36 (inactive) in experiment [16].
For `C=CCOC(=O)[C@H]1[C@@H]2C(=O)O[C@@H](c3ccccc3)[C@@H](c3ccccc3)N2[C@@H](c2ccc(OCCOC(=O)[C@@H]3C[C@@H]4C(=O)N5CCC[C@H]5C(=O)N4[C@@H]3c3ccc(O)cc3)cc2)[C@]12C(=O)Nc1ccccc12`, the composite z-score was -0.212 in [1]; 0.434 in [2]; -0.108 in experiment [3]; 0.282 in experiment [4]; 0.356 in [5]; 0.771 in experiment [6]. The composite z-score in experiment [7] is 1.28; in experiment [9], 0.328; in experiment [10], -0.249; in experiment [11] it was 1.53; in experiment [15], 2.63; in experiment [17], -0.0984. Moreover, the composite z-score was 1.15 in experiment [18], 0.799 in [19] and -0.096 in experiment [20]. In addition, the z-score in [8] was -0.105 (inactive); in experiment [12], 0.821 (inactive); in experiment [13], 1.64 (inactive); in experiment [14], 3.79 (inactive); in [16], 0.621 (inactive).
`O=C1C[C@@](C(=O)NC2CC2)(c2ccc([N+](=O)[O-])cc2)[C@@H](c2ccc(CO)cc2)N1CC12CC3CC(CC(C3)C1)C2`: the composite z-score is -0.0569 in [1]; -0.121 in experiment [2]; -0.0111 in experiment [3]; 0.214 in experiment [4]; 1.4 in experiment [5]; 0.707 in experiment [6]. Moreover, the composite z-score in [7] is 0.745; in experiment [9], 0.424; in [10] it was -0.136; in experiment [11] it was 1.27; in [15], 1.61; in [17] it was 0.0469. Also, the composite z-score in [18] was 0.883; in experiment [19], 1.14; in [20], -0.0485. The z-score in experiment [8] is -0.962 (inactive); in [12], -0.632 (inactive); in experiment [13], -1.06 (inactive); in [14], 0.122 (inactive); in experiment [16], 0.587 (inactive).
For `COc1ccc(C#Cc2ccc3c(c2)[C@]2(C(=O)N3)[C@H](c3ccc(O)cc3)N3[C@H](c4ccccc4)[C@H](c4ccccc4)OC(=O)[C@H]3[C@@H]2C(=O)NC[C@H](O)c2ccccc2)cc1`, the composite z-score in experiment [1] was -0.127; in experiment [2], 0.0172; in [3], -0.0599; in [4], 0.776; in [5], 0.757; in [6], 0.563. Also, the composite z-score is 1.15 in [7]; 0.317 in experiment [9]; -0.288 in experiment [10]; 0.958 in experiment [11]; 2.17 in [15]; -0.0778 in experiment [17]. Moreover, the composite z-score in experiment [18] was 0.897; in [19] it was 1.01; in experiment [20], 0.0221. Further, the z-score in experiment [8] is 0.72 (inactive); in experiment [12], 2.29 (inactive); in [13], 0.241 (inactive); in experiment [14], 1.75 (inactive); in [16], 0.864 (inactive).
